Bioassay records: PubChem, National Center for Advancing Translational Sciences (NCATS)
A selection: hits, their analogues and other compounds. The true share with any hit is near 10%.
HP1b binding inh: HTS for Inhibitors of HP1-beta Chromodomain Interactions with Methylated Histone Tails | Chromobox protein homolog 1 (Homo sapiens), P83916 | AlphaScreen HP1-beta / biotin-H3K9me3 peptide binding | Potency, µM (top dose mostly 114 µM), without a hit: at the top dose activity change, negative = inhibition, hits mostly inhibitors | 390,000 tested, 0.56% active | AID 540317, 2011; also: nearly all actives have a fitted effect of over 70% in size
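Compound inhibition of the preformed complex between 50 nM HP1-beta and 50 nM biotinylated H3K9me3 peptide was read by AlphaScreen. Buffer was PBS pH 7.4 with 0.01% Tween-20. Incubations ran 30 min at room temperature, with 10 ug/mL donor/acceptor beads.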
G9a inh: qHTS Assay for Inhibitors of Histone Lysine Methyltransferase G9a. Histone-lysine N-methyltransferase EHMT2 (Homo sapiens), Q96KQ7. AID 504332, 2011. Potency, µM (titrated, usually from 102 µM), inactives show at the highest dose activity, negative = inhibition, most hits filed as inhibitors. 350,000 tested, 8.8% active. G9a H3K9 monomethylation, AlphaScreen, 2 h; also: % is scaled to controls: 0 for no effect and ±100 for the full control effect; nearly all actives have a fitted effect of over 75% in size
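Step 1: enzyme (final 20 nM) with compound, 15 min RT. Step 2: substrate peptide 500 nM and SAM 20 uM, 2 h RT. Step 3: anti-H3K9me1 antibody and AlphaScreen beads, 10 min, then plate read.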
JMJD2A Tudor inh: qHTS Assay for Inhibitors of JMJD2A-Tudor Domain; Potency, µM (top dose mostly 114 µM), inactives show at the top dose activity change, negative = inhibition, most hits filed as inhibitors; AlphaScreen JMJD2A-Tudor / H3K4me3 peptide binding; 390,000 tested, 4.4% active; Lysine-specific demethylase 4A (Homo sapiens), O75164; also: % is scaled to controls: 0 for no effect and ±100 for the full control effect; nearly all actives have a fitted effect of over 50% in size
GLS inhibitor: qHTS for Inhibitors of Glutaminase (GLS) | GLS enzymatic activity, qHTS titration | Potency, µM (top dose mostly 45.5 µM), without a hit: at the top dose activity change, negative = inhibition, actives largely listed as inhibitors | 410,000 tested, 0.21% active; also: % is scaled to controls: 0 for no effect and ±100 for the full control effect
Target sequence (O94925 whole entry, looked up): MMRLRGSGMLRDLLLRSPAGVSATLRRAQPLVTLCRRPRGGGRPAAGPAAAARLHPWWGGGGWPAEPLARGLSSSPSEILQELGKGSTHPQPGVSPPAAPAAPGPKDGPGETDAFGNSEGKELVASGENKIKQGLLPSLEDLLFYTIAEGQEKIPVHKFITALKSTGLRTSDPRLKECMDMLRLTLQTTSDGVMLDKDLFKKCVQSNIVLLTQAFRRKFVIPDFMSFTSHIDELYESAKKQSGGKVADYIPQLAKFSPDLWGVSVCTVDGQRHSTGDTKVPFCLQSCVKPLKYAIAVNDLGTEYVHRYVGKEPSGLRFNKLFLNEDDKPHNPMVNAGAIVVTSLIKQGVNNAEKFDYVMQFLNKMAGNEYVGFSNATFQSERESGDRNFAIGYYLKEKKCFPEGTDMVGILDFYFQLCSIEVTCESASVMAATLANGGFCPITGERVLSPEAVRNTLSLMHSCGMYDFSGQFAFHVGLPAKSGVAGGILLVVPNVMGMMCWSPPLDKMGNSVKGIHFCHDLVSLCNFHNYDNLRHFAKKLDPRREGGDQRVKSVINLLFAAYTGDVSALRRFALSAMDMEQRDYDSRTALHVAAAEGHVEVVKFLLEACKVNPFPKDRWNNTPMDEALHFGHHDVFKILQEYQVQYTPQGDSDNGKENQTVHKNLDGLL
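hKGA in 45 mM KH2PO4 pH 8.2, 0.02% Tween-20 with pin-transferred compounds; 1 mM L-glutamine (stock) plus glutamate oxidase/HRP/Amplex Red coupling added. Fluorescence read initially and after 30 min at RT.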
BAZ2B block: qHTS Assay for Inhibitors of BAZ2B. AID 504333, 2011. Bromodomain adjacent to zinc finger domain protein 2B (Homo sapiens), Q9UIF8. AlphaScreen BAZ2B-H3K14Ac peptide displacement. 360,000 tested, 4.4% active. Potency, µM (top dose mostly 114 µM), for inactives: at the top dose activity change, negative = inhibition, actives largely listed as inhibitors; also: % is scaled to controls: 0 for no effect and ±100 for the full control effect; nearly all actives have a fitted effect of over 60% in size
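Inhibition is scored as reduced AlphaScreen emission. The BAZ2B/b-H3(5-23)K14Ac complex (50 nM each) in PBS pH 7.4, 0.01% Tween-20 meets compound (up to 110 uM) for 30 min at RT before bead addition.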
L3MBTL1 inh: qHTS Assay for the Inhibitors of L3MBTL1 | Lethal(3)malignant brain tumor-like protein 1 (Homo sapiens), Q9Y468 | AlphaScreen L3MBTL1–H3K9me1 peptide binding | Potency, µM (series often up to 57.1 µM), without a hit: top-dose activity, negative = inhibition, hits mostly inhibitors | 230,000 tested, 0.66% active | AID 485360, 2010; also: % is scaled to controls: 0 for no effect and ±100 for the full control effect; nearly all actives have a fitted effect of over 60% in size
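AlphaScreen proximity signal between nickel-chelate acceptor and streptavidin donor beads (final 10 ug/mL) reports binding of 50 nM L3MBTL1 to 75 nM biotin-H3 K9me1 peptide; complex incubated with compounds 30 min at room temperature; cefsulodin titration as control.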
Numbers without * were called inactive; ? = inconclusive; / = no result given; [ ] = remark or other dose. Calls follow the shape of the dose curve; as a rule, active = well fitted curve in the direction sought with a large enough effect; inconclusive = small, poorly fitted or top-dose-only effect, or another doubt; inactive = no such curve, though single readings can be large; an effect the other way counts as inactive or inconclusive. Potency is read from the fitted curve at half-maximal effect.

SMILES | HP1b binding inh | G9a inh | JMJD2A Tudor inh | GLS inhibitor | BAZ2B block | L3MBTL1 inh
CC1CC(C(F)(F)C(F)(F)F)n2nc(C(=O)O)cc2N1 (stereo not given) | 17.2% | 2.8%[59 µM] | -17.6% | 15.8µM* | ? | -6.0%
N[C@H]1CN(c2c(F)cc3c(=O)c(C(=O)O)cn(C4C[C@@H]4F)c3c2Cl)CC12CC2 (stereo not given in full) | / | / | / | -4.3% | / | /
COc1ccc(C2=NN(CC(=O)NCCCN(C)c3ccccc3)C(=O)CC2)cc1 | -13.4% | ? | ? | 16.9% | ? | /
CCC(CC)N1CCN(S(=O)(=O)c2ccc(OC)cc2)CC1 | ? | 3.55µM* | 1.58µM* | 0.6% | 50.1µM* | 2.9%
OCCCc1cn(-c2ccccc2)c2ccccc12 | 7.5% | 5.0% | -22.1% | 0.0% | -2.0% | -2.7%
Cc1oc(/C=N/NC(=O)CN(c2ccccc2Cl)S(C)(=O)=O)cc1Br | -17.0% | ? | ? | 1.6% | ? | -11.9%
O=C(Nc1cc(Cl)ccc1Cl)c1ccco1 | 34.7% | 13.0%[0.501 µM] | 2.7% | -14.8% | -0.8% | 0.2%[2.29 µM]
N#Cc1cc2c(nc1SCC(=O)O)CCCCC2 | 91.3% | / | 5.4% | -0.5% | -25.5% | -10.4%
CC(O)CN(CCC(N)=O)CCC(N)=O (stereo not given) | -27.1% | 35.5µM* | ? | 0.4% | 56.2µM* | 5.9%
Cc1ccc(NC(=O)C2C3C=CC4(CN(Cc5cccnc5)C(=O)C24)O3)cc1F (stereo not given) | 40.2% | 44.7µM* | 1.4% | 2.1% | 0.1% | -2.3%
Cc1cccc(C(=O)Nc2sc3c(c2C(=O)N2CCCCC2)CCC(C)C3)c1 (stereo not given) | 6.5% | -36.7%[59 µM] | -13.1% | -14.0% | 0.1% | /
CN(C)/C=C/c1c([N+](=O)[O-])c2ccc(O)cc2n1-c1ccccc1 | -28.0% | / | ? | 8.91µM* | 35.5µM* | -4.0%
CCCCOc1ccc(-c2nonc2NC(=O)c2ccco2)cc1 | 23.4% | 2.0%[59 µM] | -3.8% | -0.4% | 8.6% | /
O=S(=O)(Nc1cc(Br)cc2cccnc12)c1ccccc1 | 9.3% | / | -19.9% | / | / | /
CC(=O)Oc1ccc2nonc2c1OC(C)=O | 20µM* | / | ? | / | / | /
O=C(c1cc([N+](=O)[O-])ccc1Cl)N1CCN(Cc2ccccc2)CC1 | 15.9% | 70.8µM* | -19.0% | -5.5% | -31.8% | /
O=c1/c(=C/c2ccco2)sc2nc(-c3ccccc3Br)nn12 | 8.91µM* | 22.4µM* | 50.1µM* | -3.2% | 44.7µM* | ?
COc1ccc(C2Nc3ccccc3C(=O)N2Cc2ccccc2)cc1COc1ccc([N+](=O)[O-])c(C)c1 (stereo not given) | 10.0%[57 µM] | / | -10.8%[57.1 µM] | / | / | /
COc1cc(/C=C(/C#N)c2nc(-c3cc4ccccc4oc3=O)cs2)cc([N+](=O)[O-])c1O | / | 3.16µM* | / | / | ? | -8.3%
CCC(C)Sc1nc2c(c(=O)[nH]c(=O)n2C)n1CC(O)COc1ccccc1C (stereo not given) | -32.5% | 5.62µM* | -19.1%[57.1 µM] | -18.6% | 9.5% | -3.8%
CC(C)[C@@H]1NC(=O)c2cc([N+](=O)[O-])cc(F)c2NCCC[C@@H](C(N)=O)NC(=O)[C@H](CO)NC1=O | / | 39.8µM* | / | / | ? | 0.3%
c1cc2c3c(cccc3c1)NC(c1ccc3c(c1)OCO3)N2 | ? | 35.5µM* | 39.8µM* | 15.7% | 39.8µM* | /
O=c1[nH]c(=S)[nH]c2nc(-c3cccs3)cc(C(F)(F)F)c12 | 36.4% | 79.4µM* | -14.9% | -11.3% | -5.9% | /
CC(C)c1ccc(C(=O)Nc2nnc(S(=O)(=O)N3CCCCC3)s2)cc1 | 47.6% | 22.8% | 2.1% | 2.7% | -5.9% | /
CCN1CCN(c2ccc(S(=O)(=O)N3CCOCC3)cc2NC(=O)C(C)Oc2ccc(Cl)cc2)CC1 (stereo not given) | 1.9% | 11.2µM* | -25.1% | 11.8% | -31.4% | -6.3%
SMILES | HP1b binding inh | G9a inh | JMJD2A Tudor inh | GLS inhibitor | BAZ2B block | L3MBTL1 inh
O=C(CSc1nccn1Cc1ccccc1)Nc1nc2ccccc2s1 | -5.0%[57 µM] | -43.0%[59 µM] | 50.1µM* | 1.6% | ? | /
Cc1ccc(C(=O)C(NC(=O)c2ccco2)Nc2sc3c(c2C(N)=O)CCCC3)cc1 (stereo not given) | / | 12.6µM* | / | / | ? | -9.3%
O=C(O)C1CC=CCC1C(=O)NCc1ccccc1 (stereo not given) | 29.1% | 28.8%[12.7 µM] | -8.9% | 1.4% | -6.2% | 5.4%
O=C(NC1(C(F)(F)F)C(=O)Nc2c1c(=O)[nH]c(=O)n2Cc1ccco1)C1CCCCC1 (stereo not given) | 3.1% | 79.4µM* | 79.4µM* | -4.3% | 2.6% | /
CCOc1ccccc1NC(=O)c1cnn2c(C(F)F)cc(-c3ccccc3)nc12 | 6.8% | -35.7%[59 µM] | ? | -2.4% | -26.1% | /
CCOC(=O)Cn1c(=O)oc2cc(S(=O)(=O)N3CCC(C(=O)OCC)CC3)ccc21 | 38.1% | -3.5%[59 µM] | -1.3% | 12.5% | -4.7% | /
Cc1c(CCC(=O)O)c(=O)n2c([nH]c3ccccc32)c1C#N | 28.5% | 2.24µM* | -21.8% | 36.3% | -31.8% | /
O=C(O)c1cccc(-n2c(-c3cnccn3)n[nH]c2=S)c1 | 29.6% | 10µM* | -15.8% | -0.2% | ? | 3.2%
CC(C)n1c(=O)[nH]c2ccccc21 | 19.3% | 8.3% | -13.5% | 1.8% | -6.1% | 9.8%
CN(CCOCCOc1ccc(Cl)cc1Br)Cc1ccccc1 | 34.4% | 36.6% | 1.3% | -8.0% | 1.6% | 13.5%
Cc1cc(/C=N/NC(N)=O)c(C)n1-c1ccc(F)cc1 | -18.4% | ? | ? | 6.1% | -38.3% | /
CCC(C)c1ccc(O)c(N)c1 (stereo not given) | -16.2% | 2.82µM* | ? | -5.7% | -36.3% | -5.0%
COC(=O)CC(=O)CSc1nc2cc(C(=O)NC(C)C)ccc2c(=O)n1CCc1ccccc1 | 50.4% | 12.3%[59 µM] | 11.0% | 7.6% | -2.6% | /
Cc1ccc2c(c1)c1c(c(=O)n(-c3cccc(Cl)c3)c(=O)n1CC(=O)Nc1c(C)cccc1C)n2C | -3.8% | 10.3%[59 µM] | -13.3% | 0.8% | -12.6% | /
Cc1ccc(C)c(-c2cc(C(=O)NC3CC3)c3ccccc3n2)c1 | 20.5% | 44.7µM* | -23.7% | -21.9% | -25.2% | /
CCCc1cc(=O)oc2cc(OCC(=O)NCc3cccs3)ccc12 | -2.0% | -6.2%[59 µM] | -34.7% | -5.3% | 2.2% | 10.1%
